Experimental data from PubChem BioAssay.
Activity calls are given as the source filed them.

Legend:
[1] = optical density shifts of acrAB sulA E. coli – strain DRC41, OD650, 48 h, E. coli filamentation inducer project, primary screen (AID 1152); settings: higher = more signal, called active from +8 up or from −8 down;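 also: E. coli MC1000 strain DRC41 lacking acrAB efflux pump and sulA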
[2] = probe aLefty1 binding on compound microarray – biochemical, small-molecule microarray, 635/667 nm fluorescence, primary screen (AID 1153); settings: higher = more signal;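 also: score merges spot fluorescence with signal-to-noise ratio from the scanned slide images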
[3] = plasmodial surface anion channel blockers, osmotic lysis – cell-based, P. falciparum Indochina, OD700, 1 h, primary screen (AID 1154); settings: P. falciparum Indochina infected RBC osmotic lysis, higher = more signal, called active from +8 up or from −8 down
[4] = plasmodial surface anion channel blockers, osmotic lysis – cell-based, P. falciparum Indochina, OD700, 2 h, primary screen (AID 1155);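 also: lysis reports solute entry through the parasite surface anion channel PSAC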; settings: P. falciparum Indochina infected erythrocytes, higher = more signal, called active from +8 up or from −8 down
[5] = changes in parasitized red cell lysis, either direction – P. falciparum Indochina, OD700, 3 h, PSAC antagonist project, primary screen (AID 1156); settings: P. falciparum-infected erythrocytes, osmotic lysis, higher = more signal, called active from +8 up or from −8 down
[6] = plasmodial surface anion channel blockers, osmotic lysis – cell-based, P. falciparum Indochina, OD700, 18 h, primary screen (AID 1157); settings: P. falciparum Indochina infected erythrocytes, osmotic lysis OD700, 18 h; higher = more signal, called active from +8 up or from −8 down
[7] = S6 kinase pathway phospho-S6 level changes – cell-based, A549, cytoblot, luminescence, serum-stimulated, primary screen (AID 1158); settings: 5 h, higher = more signal;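 also: serum-stimulated A549 lung adenocarcinoma cells; signal is phosphorylated S6 detected by cytoblot immunostaining with HRP secondary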
[8] = molecular target: NADPH oxidase 2 (Homo sapiens) (UniProt P04839); test: compounds shifting NOX2 Amplex Red fluorescence – cell-based, HEK293-NOX2, PMA-stimulated, NOX inhibitor project, primary screen (AID 1159); settings: 45 min, higher = more signal, called active from +8 up or from −8 down; also: test concentration not given here
Sequence of NADPH oxidase 2 (Homo sapiens) (P04839 whole entry, looked up): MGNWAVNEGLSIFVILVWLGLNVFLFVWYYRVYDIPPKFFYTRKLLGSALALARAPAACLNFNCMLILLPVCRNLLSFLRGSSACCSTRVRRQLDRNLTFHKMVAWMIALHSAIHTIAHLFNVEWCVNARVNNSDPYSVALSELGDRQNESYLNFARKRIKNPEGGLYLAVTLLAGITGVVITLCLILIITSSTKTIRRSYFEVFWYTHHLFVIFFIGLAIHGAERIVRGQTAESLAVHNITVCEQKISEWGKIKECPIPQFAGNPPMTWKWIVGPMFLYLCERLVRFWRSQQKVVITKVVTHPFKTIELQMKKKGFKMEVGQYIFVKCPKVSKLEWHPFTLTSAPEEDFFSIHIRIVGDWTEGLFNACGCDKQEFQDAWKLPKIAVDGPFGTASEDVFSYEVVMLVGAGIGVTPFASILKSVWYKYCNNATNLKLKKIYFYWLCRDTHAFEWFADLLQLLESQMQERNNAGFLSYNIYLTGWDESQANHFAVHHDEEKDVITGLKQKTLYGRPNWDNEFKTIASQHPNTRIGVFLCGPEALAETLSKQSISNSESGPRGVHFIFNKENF

[9] = molecular target: NADPH oxidase 4 (Homo sapiens) (UniProt Q9NPH5); test: compounds shifting NOX4 Amplex Red fluorescence – cell-based, HEK293-NOX4, tetracycline-induced, NOX inhibitor project, primary screen (AID 1160); settings: HEK293-NOX4, Amplex Red H2O2 fluorescence, 45 min; higher = more signal, called active from +8 up or from −8 down
Sequence of NADPH oxidase 4 (Homo sapiens) (Q9NPH5 whole entry, looked up): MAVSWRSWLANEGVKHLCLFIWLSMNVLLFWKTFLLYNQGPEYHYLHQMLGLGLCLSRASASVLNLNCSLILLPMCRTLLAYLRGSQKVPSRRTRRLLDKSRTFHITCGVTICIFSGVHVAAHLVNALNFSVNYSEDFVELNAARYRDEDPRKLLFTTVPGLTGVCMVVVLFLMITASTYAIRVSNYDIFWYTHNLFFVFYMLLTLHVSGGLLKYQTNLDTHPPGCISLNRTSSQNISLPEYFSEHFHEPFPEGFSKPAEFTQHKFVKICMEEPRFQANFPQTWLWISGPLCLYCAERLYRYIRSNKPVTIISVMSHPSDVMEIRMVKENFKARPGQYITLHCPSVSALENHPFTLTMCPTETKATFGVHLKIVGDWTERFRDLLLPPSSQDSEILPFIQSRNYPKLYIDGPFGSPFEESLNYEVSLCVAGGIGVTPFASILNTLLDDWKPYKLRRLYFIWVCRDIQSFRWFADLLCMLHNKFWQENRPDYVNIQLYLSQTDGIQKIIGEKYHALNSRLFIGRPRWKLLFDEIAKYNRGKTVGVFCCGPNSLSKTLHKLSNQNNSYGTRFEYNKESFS

[10] = molecular target: NADPH oxidase 5 (Homo sapiens) (UniProt Q96PH1); test: compounds shifting NOX5 Amplex Red fluorescence – cell-based, HEK293-NOX5, NOX inhibitor project, primary screen (AID 1161); settings: HEK293-NOX5, ionomycin, 45 min, higher = more signal
Sequence of NADPH oxidase 5 (Homo sapiens) (Q96PH1 whole entry, looked up): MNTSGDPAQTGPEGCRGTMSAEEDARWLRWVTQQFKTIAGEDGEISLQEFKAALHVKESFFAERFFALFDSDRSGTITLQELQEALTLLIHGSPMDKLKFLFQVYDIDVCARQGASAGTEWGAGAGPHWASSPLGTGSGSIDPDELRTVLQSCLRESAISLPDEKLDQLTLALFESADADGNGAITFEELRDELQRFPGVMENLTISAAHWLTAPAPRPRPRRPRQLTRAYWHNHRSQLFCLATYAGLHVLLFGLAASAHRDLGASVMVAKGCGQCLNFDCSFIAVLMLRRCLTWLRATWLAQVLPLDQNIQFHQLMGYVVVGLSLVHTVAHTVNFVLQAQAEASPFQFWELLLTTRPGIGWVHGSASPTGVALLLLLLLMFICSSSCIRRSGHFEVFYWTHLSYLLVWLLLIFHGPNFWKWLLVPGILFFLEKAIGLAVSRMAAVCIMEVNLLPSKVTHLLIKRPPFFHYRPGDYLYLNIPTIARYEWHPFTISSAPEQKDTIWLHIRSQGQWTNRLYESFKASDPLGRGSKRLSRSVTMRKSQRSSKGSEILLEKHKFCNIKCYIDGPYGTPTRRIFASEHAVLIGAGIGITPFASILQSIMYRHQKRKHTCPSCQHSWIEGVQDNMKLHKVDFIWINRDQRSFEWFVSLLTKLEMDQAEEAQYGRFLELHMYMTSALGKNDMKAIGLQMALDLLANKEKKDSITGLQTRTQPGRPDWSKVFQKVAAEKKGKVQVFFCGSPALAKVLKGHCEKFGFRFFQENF

[11] = compound effects on lung adenocarcinoma cell viability – A549, calcein-AM fluorescence, 48 h, basal, profiling panel (AID 1162); settings: higher = more signal; also: test concentration not given here
[12] = compound effects on differentiated 3T3-L1 adipocyte viability – cell-based, 3T3-L1 adipocytes, calcein-AM fluorescence, 48 h, basal, profiling panel (AID 1163); settings: 3T3-L1 adipocytes viability, higher = more signal; also: test concentration not given here
[13] = compound effects on hepatocellular carcinoma cell viability – HepG2, calcein-AM fluorescence, 48 h, basal, profiling panel (AID 1164); settings: higher = more signal; also: test concentration not given here
[14] = compound effects on multiple myeloma cell viability – MM1S, calcein-AM fluorescence, 48 h, basal, profiling panel (AID 1165); settings: higher = more signal;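 also: viability of MM1S multiple myeloma cells under basal unstimulated conditions; test concentration not given here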
[15] = calcein-AM signal in unstimulated myeloma cells – cell-based, calcein-AM fluorescence, 48 h, PK04 Diversity Set, profiling panel (AID 1166); settings: RPMI8226 myeloma viability, higher = more signal;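 also: cells grown under basal conditions without added stimulus; test concentration not given here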
[16] = JC-1 mitochondrial signal, unstimulated HepG2 cells – cell-based, JC-1 fluorescence, 24 h, 100 nL compound, profiling panel (AID 1167); settings: HepG2 mitochondrial potential, higher = more signal; also: test concentration not given here
[17] = JC-1 mitochondrial signal, unstimulated adipocytes – cell-based, JC-1 fluorescence, 3T3-L1 adipocytes, 24 h, 100 nL compound, profiling panel (AID 1168); settings: JC-1 mitochondrial fluorescence, higher = more signal, called active from +8 up or from −8 down; also: test concentration not given here
[18] = JC-1 mitochondrial signal, unstimulated myeloma cells – cell-based, JC-1 fluorescence, RPMI8226, 24 h, 100 nL compound, profiling panel (AID 1169); settings: JC-1 mitochondrial potential fluorescence, higher = more signal; also: test concentration not given here
[19] = JC-1 mitochondrial signal, unstimulated MM1S myeloma – cell-based, JC-1 fluorescence, 24 h, 100 nL compound, profiling panel (AID 1170); settings: MM1S mitochondrial potential, higher = more signal; also: test concentration not given here
[20] = resazurin metabolic signal in A549 cells – cell-based, resazurin fluorescence, 24 h, PK04 Diversity Set, profiling panel (AID 1171); settings: A549 viability, higher = more signal, called active from +8 up or from −8 down; also: test concentration not given here

SMILES | z-score [1] | composite z-score [2] | z-score [3] | z-score [4] | z-score [5] | z-score [6] | z-score [7] | z-score [8] | z-score [9] | z-score [10] | z-score [11] | z-score [12] | z-score [13] | z-score [14] | z-score [15] | z-score [16] | z-score [17] | z-score [18] | z-score [19] | z-score [20]
CS(=O)(=O)CCOC(=O)C1=CC(c2ccc(CO)cc2)=CC(C2CC2)N(Cc2cc3c(cc2Br)OCO3)C=C1C(=O)OCCS(C)(=O)=O (stereo not given) | -1.9 (inactive) | 0.199 | 17.2 (active) | 3.22 (inactive) | 0.904 (inactive) | 1.29 (inactive) | 0.376 | -1.77 (inactive) | -0.749 (inactive) | -2.03 | -0.261 | -0.14 | 1.04 | -2.68 | -2.41 | 2.99 | 0.253 (inactive) | -0.787 | -1.8 | -1.14 (inactive)
CCCNC(=O)[C@@H]1c2ccccc2C(=O)N(Cc2ccccc2)[C@H]1c1ccc(CO)cc1 | -0.731 (inactive) | -0.0508 | 1.36 (inactive) | -0.325 (inactive) | 1.41 (inactive) | 0.0842 (inactive) | 0.0533 | -0.802 (inactive) | -1.63 (inactive) | -2.53 | 0.756 | 1.38 | 0.817 | -0.183 | 0.502 | 2.12 | -1.28 (inactive) | -0.681 | -0.549 | 0.528 (inactive)
COCCOC(=O)N1C(=O)[C@@]2(c3cc(C#CCNC(N)=O)ccc31)[C@H](c1ccccc1OCCO)N1[C@H](c3ccccc3)[C@H](c3ccccc3)OC(=O)[C@H]1[C@@H]2C(N)=O | -0.816 (inactive) | -0.111 | 4.2 (inactive) | 0.655 (inactive) | 0.4 (inactive) | 0.344 (inactive) | -0.463 | 2.29 (inactive) | -0.672 (inactive) | -0.584 | -0.0052 | -0.131 | -0.617 | -0.456 | 0.0352 | -1.83 | 0.369 (inactive) | -0.115 | -1.08 | 0.0565 (inactive)
CCCCCN1CC=CC23O[C@@H]4/C=C\CCCOC(=O)C4[C@H]2C(=O)N(CCCCCCO)[C@@H]3C1=O (stereo not given in full) | 2.24 (inactive) | -0.146 | 2.25 (inactive) | 0.753 (inactive) | -0.387 (inactive) | 0.158 (inactive) | 5.32 | 0.876 (inactive) | 0.243 (inactive) | 1.75 | 1.26 | 2.1 | 1.54 | 1.37 | 1.97 | 0.482 | -0.462 (inactive) | 0.521 | -1.09 | 0.4 (inactive)
O=C1C[C@@](C(=O)NC2CC2)(c2ccc([N+](=O)[O-])cc2)[C@@H](c2ccc(CO)cc2)N1CC12CC3CC(CC(C3)C1)C2 | 0.904 (inactive) | 0.0861 | 2.28 (inactive) | -0.135 (inactive) | 0.678 (inactive) | -0.83 (inactive) | 0.392 | 0.987 (inactive) | -2.19 (inactive) | -2.35 | -1.14 | 0.781 | -1.94 | -2.07 | -3.09 | -0.881 | -0.199 (inactive) | -0.507 | -0.214 | -1.45 (inactive)
CN(C)CCCCNC(=O)[C@H]1C[C@H]2C(=O)N[C@@H](Cc3ccccc3)C(=O)N2[C@H]1c1ccc(O)cc1 | 1.22 (inactive) | 0.0161 | -0.0717 (inactive) | -0.63 (inactive) | 0.347 (inactive) | -0.512 (inactive) | 0.403 | -1.35 (inactive) | -1.66 (inactive) | -3.92 | -0.451 | 0.7 | -0.98 | -0.417 | 0.287 | -0.77 | -0.248 (inactive) | -0.136 | -0.149 | -0.1 (inactive)
COC(=O)c1ccc(C23CC2(C(NP(=O)(c2ccccc2)c2ccccc2)c2ccccc2)C3)cc1 (stereo not given) | -0.402 (inactive) | 1.08 | 7.74 (inactive) | 0.191 (inactive) | -0.279 (inactive) | -1.02 (inactive) | 1.36 | -0.489 (inactive) | -0.652 (inactive) | -4.37 | 0.766 | 0.406 | 1.48 | -2.06 | -3.34 | 3.7 | 0.711 (inactive) | -0.369 | -1.45 | -0.416 (inactive)
C=C(CCCC)C(=O)CC[C@H](OC(=O)c1cccnc1)c1cccc(OCCO)c1 | -0.03 (inactive) | -0.147 | 20.7 (active) | 4.33 (inactive) | 1.83 (inactive) | 1.19 (inactive) | 0.0701 | -0.372 (inactive) | -0.417 (inactive) | -2.11 | 0.952 | 0.136 | 0.316 | -3.35 | -2.66 | 1.39 | 0.139 (inactive) | -0.726 | -0.592 | 0.358 (inactive)
